Measured values published in PubChem BioAssay (Tox21).
Values joined by “and” are separate entries in the source; they are usually repeats but may differ in a detail not shown here. Equal values may be shown once. Where a structure was tested more than once in an assay, its records may differ in their call. Active and inactive are the calls of the source. Unless noted, calls come from the whole dose curve; as a rule, active = well fitted curve in the direction sought with a large enough effect in the repeat runs; inconclusive = weak or mixed curves; inactive = no such curve, though single readings can be large; an effect the other way counts as inactive or inconclusive.

Legend:
[1] = qHTS assay to identify small molecule antagonists of the thyroid receptor (TR) signaling pathway - cell viability counter screen (AID 743064); note: nearly all actives have a fitted effect of over 50% in size; note: potency is the fitted concentration of half-maximal effect
How it was run: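 GH3.TRE-Luc cells, 4 h pre-plating; cpd + T3 1 nM final; 37 °C 23.5 h; CellTiter-Fluor 30 min; fluorescence read.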

[2] = qHTS assay to identify small molecule antagonists of the thyroid receptor (TR) signaling pathway (AID 743065); note: potency is the fitted concentration of half-maximal effect; nearly all actives have a fitted effect of over 55% in size
How it was run: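 GH3.TRE-Luc rat pituitary cells carrying two TR response elements driving luciferase were plated for 4 h, given compound plus 1 nM T3 (final), and incubated 23.5 h at 37 C. ONE-Glo luminescence measured reporter inhibition; CellTiter-Fluor fluorescence tracked cytotoxicity.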

[3] = tested on: thyroid hormone receptor (rat, GH3 cells); test: qHTS assay to identify small molecule agonists of the thyroid receptor (TR) signaling pathway (AID 743066; calls by dose curve; note: % is set by controls: 0 for no effect and ±100 for the full control effect)
Aromatase (Homo sapiens) = Aromatase (Homo sapiens) (UniProt P11511); test: qHTS assay to identify aromatase inhibitors (AID 743083); note: nearly all actives have a fitted effect of over 55% in size; note: potency is the fitted concentration of half-maximal effect
Aromatase (Homo sapiens), sequence (P11511 whole entry, looked up): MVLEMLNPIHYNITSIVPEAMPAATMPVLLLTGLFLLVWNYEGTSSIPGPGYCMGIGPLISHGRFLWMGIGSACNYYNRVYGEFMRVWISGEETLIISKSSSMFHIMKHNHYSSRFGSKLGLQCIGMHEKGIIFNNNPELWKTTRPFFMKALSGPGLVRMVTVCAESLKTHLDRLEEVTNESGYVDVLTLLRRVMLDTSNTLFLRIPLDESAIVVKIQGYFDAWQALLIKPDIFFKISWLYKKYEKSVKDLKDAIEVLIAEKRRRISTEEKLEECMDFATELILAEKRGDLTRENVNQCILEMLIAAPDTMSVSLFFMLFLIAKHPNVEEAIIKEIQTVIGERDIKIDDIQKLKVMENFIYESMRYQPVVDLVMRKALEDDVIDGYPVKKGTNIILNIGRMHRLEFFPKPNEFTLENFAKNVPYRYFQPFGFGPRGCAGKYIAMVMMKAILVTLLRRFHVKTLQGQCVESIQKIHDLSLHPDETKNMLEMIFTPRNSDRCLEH

[4] = molecular target: Estrogen receptor (Homo sapiens) (UniProt P03372); test: qHTS assay to identify small molecule antagonists of the estrogen receptor alpha (ER-alpha) signaling pathway (AID 743069; active = well fitted curve in the direction sought with a large enough effect in the signal ratio in the repeat runs, not every such curve was filed as active; inconclusive = weak or mixed curves, or effect the other way; inactive = no such curve, though single readings can be large or run the other way; the % refers to the signal ratio; note: potency is the fitted concentration of half-maximal effect)
Estrogen receptor (Homo sapiens), sequence (P03372 whole entry, looked up): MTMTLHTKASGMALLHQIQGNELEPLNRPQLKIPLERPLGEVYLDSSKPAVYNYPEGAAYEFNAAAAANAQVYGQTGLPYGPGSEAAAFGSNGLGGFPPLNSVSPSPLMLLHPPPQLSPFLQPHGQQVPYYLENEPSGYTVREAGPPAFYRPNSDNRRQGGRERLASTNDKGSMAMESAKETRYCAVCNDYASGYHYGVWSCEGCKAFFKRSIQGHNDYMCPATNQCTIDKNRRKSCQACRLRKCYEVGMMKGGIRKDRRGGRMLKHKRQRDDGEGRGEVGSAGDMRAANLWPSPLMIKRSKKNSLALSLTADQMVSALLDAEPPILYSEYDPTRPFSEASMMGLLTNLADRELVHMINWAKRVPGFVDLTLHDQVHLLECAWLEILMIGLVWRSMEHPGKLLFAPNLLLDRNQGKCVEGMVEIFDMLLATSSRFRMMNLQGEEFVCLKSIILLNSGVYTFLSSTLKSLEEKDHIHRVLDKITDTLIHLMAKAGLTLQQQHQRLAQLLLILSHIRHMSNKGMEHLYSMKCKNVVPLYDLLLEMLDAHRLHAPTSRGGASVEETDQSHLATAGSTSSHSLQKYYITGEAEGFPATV
How it was run: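 Screening used a UAS-driven beta-lactamase reporter integrated into HEK293 cells expressing ER-alpha, stimulated with 17beta-estradiol alongside test compounds over 18 hr at 37C; signal came from LiveBLAzer B/G FRET fluorescence.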

[5] = qHTS assay to identify small molecule antagonists of the estrogen receptor alpha (ER-alpha) signaling pathway - cell viability counter screen (AID 743074; calls by dose curve; note: nearly all actives have a fitted effect of over 45% in size; note: potency is the fitted concentration of half-maximal effect)
[6] = molecular target: Estrogen receptor (Homo sapiens) (UniProt P03372); test: qHTS assay to identify small molecule agonists of the estrogen receptor alpha (ER-alpha) signaling pathway (AID 743075; calls by dose curve; note: potency is the fitted concentration of half-maximal effect; for activation: % is set by controls: 0 for no effect and ±100 for the full control effect)
[7] = qHTS assay to identify small molecule antagonists of the estrogen receptor alpha (ER-alpha) signaling pathway using the BG1 cell line (AID 743080; calls by dose curve;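 note: BG1 cells stimulated with 17beta-estradiol alongside compound; nearly all actives have a fitted effect of over 25% in size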; note: potency is the fitted concentration of half-maximal effect; for activity change, negative = inhibition: % is set by controls: 0 for no effect and ±100 for the full control effect); conditions: BG1Luc4E2 ERE-luciferase antagonist mode, luminescence; activity change, negative = inhibition: at 70.3 µM (top of the series)
How it was run: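 After 5 days in phenol-red-free 10% charcoal-stripped FBS medium, BG1-Luc-4E2 cells were seeded, left 24 h at 37 C, co-treated with compounds and 17beta-estradiol for 21.5 h, then assayed for viability and luciferase.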

[8] = qHTS assay to identify small molecule antagonists of the estrogen receptor alpha (ER-alpha) signaling pathway using the BG1 cell line - cell viability counter screen (AID 743081);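 note: compound given together with 17beta-estradiol as the ER stimulus; nearly all actives have a fitted effect of over 45% in size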; note: potency is the fitted concentration of half-maximal effect
[9] = molecular target: Estrogen receptor (Homo sapiens) (UniProt P03372); test: qHTS assay to identify small molecule agonists of the estrogen receptor alpha (ER-alpha) signaling pathway using the BG1 cell line (AID 743079); conditions: BG1Luc4E2 cells, ERE-luciferase agonist, 22 h; activation: at 70.3 µM (top of the series); note: nearly all actives have a fitted effect of over 20% in size; note: potency is the fitted concentration of half-maximal effect; for activation: % is set by controls: 0 for no effect and ±100 for the full control effect

CC(=O)OC(OC(C)=O)c1ccc([N+](=O)[O-])o1
active: Potency [1] 13.9 µM | Potency [2] 13.9 µM | Potency (Aromatase (Homo sapiens)) 17.5 µM
inactive: Potency [3]

CSc1ccc2c(c1)N(CCC1CCCCN1C)c1ccccc1S2 (centres undefined)
active: Potency [1] 7.5 µM and 8.6 µM | Potency [2] 7.5 µM and 9.65 µM | Potency [4] 23.9 µM [inconclusive] | Potency [5] 54.7 µM | Potency (Aromatase (Homo sapiens)) 27.2 µM
inactive and 68.3 µM (active): Potency [8]
inactive: Potency [6] | Potency [7]

CCC(C)c1cc([N+](=O)[O-])cc([N+](=O)[O-])c1OC(=O)OC(C)C (centres undefined)
active: Potency [1] 48.6 µM | Potency [2] 21.7 µM | Potency (Aromatase (Homo sapiens)) 61.1 µM
inactive: Potency [3]

COc1cc(C(=O)NS(=O)(=O)c2ccccc2C)ccc1Cc1cn(C)c2ccc(NC(=O)OC3CCCC3)cc12
active: Potency [1] 29.8 µM | Potency [2] 26.6 µM
inactive: Potency [6] | Potency [9] | Potency [7] | Potency [8] | Potency (Aromatase (Homo sapiens))

C=C(c1ccc(C(=O)O)cc1)c1cc2c(cc1C)C(C)(C)CCC2(C)C
active: Potency [1] 11.9 µM and 13.7 µM | Potency [2] 9.44 µM and 9.69 µM | Potency [4] 17.4 µM [fluorescent] | Potency [7] 3.76 µM
inactive: Potency [9] | Potency [8]
inactive and 61.1 µM (active): Potency (Aromatase (Homo sapiens))

CCCCOc1ccc(C(=O)CCN2CCCCC2)cc1
active: Potency [1] 5.07 µM | Potency [2] 3.59 µM | Potency [9] 4.52 µM
inactive: Potency [4] | Potency [5] | Potency [6] | Potency [8] | Potency (Aromatase (Homo sapiens))

O[C@@H](c1cc(C(F)(F)F)nc2c(C(F)(F)F)cccc12)[C@H]1CCCCN1
inactive: Potency [7] | Potency [8]
active: Potency [1] 5.96 µM | Potency [2] 5.96 µM | Potency [5] 23.9 µM | Potency [6] 26.8 µM [inconclusive] | Potency [9] 2.37 µM | Potency (Aromatase (Homo sapiens)) 23.7 µM

CCN(CC)CCNc1ccc(CO)c2sc3ccccc3c(=O)c12
active: Potency [1] 4.73 µM | Potency [2] 1.06 µM | Potency [4] 30.1 µM [inconclusive] | Potency [8] 13.3 µM
inactive: Potency [5] | Potency [6] | Potency (Aromatase (Homo sapiens))

C=C1C(C)(C)[C@@]2(Cl)C(Cl)[C@]1(Cl)C(Cl)(Cl)C2(Cl)Cl (some centres undefined)
inactive: Potency [3] | Potency [8]
active: Potency [1] 26.8 µM | Potency [2] 23.9 µM | Potency (Aromatase (Homo sapiens)) 60 µM

COc1cc(C=C2CCC/C(=C\c3ccc(O)c(OC)c3)C2=O)ccc1O
inactive: Potency [6] | Potency [7]
active: Potency [1] 7.5 µM | Potency [2] 6.68 µM | Potency [4] 15.1 µM [inconclusive] | Potency (Aromatase (Homo sapiens)) 21.1 µM

CC(C)(C)c1cc(/C=C2\SC(=N)NC2=O)cc(C(C)(C)C)c1O
inactive: Potency [8]
active: Potency [1] 21.7 µM | Potency [2] 13.7 µM | Potency [5] 54.9 µM

COc1ccc2sc(C(=O)Nc3nnn[nH]3)c(OC(C)C)c2c1
active: Potency [1] 7.66 µM | Potency [2] 6.09 µM | Potency [7] 54.3 µM
inactive: Potency [6] | Potency [8]

COc1ccccc1OCCNCC(O)COc1cccc2[nH]c3ccccc3c12 (centres undefined)
active: Potency [1] 29.8 µM
inactive: Potency [4] | Potency [5] | Potency [6] | Potency (Aromatase (Homo sapiens))

CCC(C)(C)c1cc(O)c(C(C)(C)CC)cc1O
active: activity change, negative = inhibition [7] 6.54% | Potency (Aromatase (Homo sapiens)) 24.3 µM
inactive: Potency [1] | Potency [3] | Potency [6] | Potency [9] | Potency [8]

CN(C)CCOC(c1ccccc1)c1ccccc1 (tested in a mixture with another compound)
inactive: Potency [3] | Potency [4] | Potency [6] | Potency [9] | Potency [7]
active: Potency [2] 61.6 µM | Potency [5] 49.3 µM

CC(NCCC(c1ccccc1)c1ccccc1)c1ccccc1 (centres undefined)
active: Potency [1] 9.44 µM | Potency [5] 23.9 µM | Potency (Aromatase (Homo sapiens)) 29.8 µM

O=C(NO)c1ccccc1
active: Potency [1] 26 µM | Potency [2] 41.2 µM
inactive: Potency (Aromatase (Homo sapiens))

NCCCC(O)(P(=O)(O)O)P(=O)(O)O
inactive: Potency [1] | Potency [3] | Potency [5] | Potency [8]

CCOC(=O)COc1ccc(C)cc1
inactive: Potency [1] | Potency [4] | Potency [5] | Potency [6] | Potency [9] | Potency [7] | Potency [8] | Potency (Aromatase (Homo sapiens))

O=C1NCN(c2ccccc2)C12CCN(CCCC(c1ccc(F)cc1)c1ccc(F)cc1)CC2
active: Potency [1] 3.35 µM | Potency [2] 5.96 µM | Potency [8] 26.6 µM

NC1(c2ccc(-c3nc4ccn5c(=O)[nH]nc5c4cc3-c3ccccc3)cc2)CCC1
active: Potency [1] 13.3 µM | Potency [2] 13.3 µM | Potency [6] 21.3 µM [activator]
inactive: Potency [9] | Potency [8] | Potency (Aromatase (Homo sapiens))

[O]=[Zr]
inactive: Potency [1] | Potency [3] | Potency [5] | Potency [8] | Potency (Aromatase (Homo sapiens))
